Screening results as filed in PubChem.
In the library only some 3.5% were active in any assay of this set; here they are far more common.
GPR151 activ = human GPR151 activation; activation, % at 11.2 µM; hit rate 1% among 650,000; PathHunter beta-arrestin GPR151 cells, luminescence; in the data active means activation above about 4.9%
TEAD-YAP block = TEAD-YAP interaction inhibition; HEK-TIYL cells, TEAD-Gal4/YAP UAS-luciferase luminescence; inhibition, % at 9.12 µM; hit rate 1.4% among 640,000; in the data active means inhibition above about 32%
MITF inh = inhibitors of human MITF. O75030. AlphaScreen MITF homodimerization, bead proximity signal. inhibition, % at 2.6 µM. hit rate 0.91% among 650,000. AID 1259374; in the data active means inhibition above about 50%
FBW7 activator = activators of human E3 ligase FBW7; Q969H0; AlphaScreen FBW7–phospho-cyclin E peptide binding, activator screen; normalized activity (activation), % at 26.1 µM; hit rate 0.13% among 650,000; in the data active means normalized activity above about 1.9%;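 further: purified mutant Fbw7 with reduced substrate affinity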
Target sequence (Q969H0 whole entry, looked up): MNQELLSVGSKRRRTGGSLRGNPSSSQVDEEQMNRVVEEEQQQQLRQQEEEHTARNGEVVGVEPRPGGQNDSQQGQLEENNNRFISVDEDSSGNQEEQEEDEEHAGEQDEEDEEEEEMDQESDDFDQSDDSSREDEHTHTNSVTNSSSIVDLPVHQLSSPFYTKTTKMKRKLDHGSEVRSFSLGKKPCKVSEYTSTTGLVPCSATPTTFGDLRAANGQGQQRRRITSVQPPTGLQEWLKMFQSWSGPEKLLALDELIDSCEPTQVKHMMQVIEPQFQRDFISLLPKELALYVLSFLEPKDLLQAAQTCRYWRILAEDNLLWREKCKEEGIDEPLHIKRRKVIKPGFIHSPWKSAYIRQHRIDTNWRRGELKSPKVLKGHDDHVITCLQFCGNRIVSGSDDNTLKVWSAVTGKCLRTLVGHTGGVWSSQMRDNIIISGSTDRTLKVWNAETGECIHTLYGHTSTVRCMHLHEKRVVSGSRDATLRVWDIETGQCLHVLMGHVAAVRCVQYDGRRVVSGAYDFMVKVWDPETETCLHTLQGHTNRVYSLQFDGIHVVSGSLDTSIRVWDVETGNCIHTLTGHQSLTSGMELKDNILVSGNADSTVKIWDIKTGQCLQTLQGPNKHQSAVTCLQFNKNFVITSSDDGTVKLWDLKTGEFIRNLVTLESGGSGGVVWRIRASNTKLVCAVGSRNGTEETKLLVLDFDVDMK
Hits are given with their value; n = inactive.

SMILES | GPR151 activ | TEAD-YAP block | MITF inh | FBW7 activator
O=C(Nc1cccc(C(F)(F)F)c1)NC1(C(F)(F)F)Oc2ccc(Cl)cc2O1 (stereo unspecified) | n | n | n | n
COc1ccccc1/C=C/c1nn2c(-c3ccccc3OC)nnc2s1 | n | 53.6 | n | n
CC(C)C(=O)Nc1cccc(C(=O)Nc2cccc(O)c2)c1 | n | 59 | n | n
CCCSc1ncc(Cl)c(C(=O)Nc2ccccc2)n1 | n | n | n | n
CC(C)C(=O)N1CC[C@@H]2[C@H](CCCN2C(=O)c2cccc(F)c2)C1 | n | n | n | n
Cc1ccc(OCC(=O)Nc2ccccn2)c(C)c1 | n | 95.5 | n | n
Cc1ccc(N2C(=O)CC(c3ccccc3)C3=C2CC(C)(C)CC3=O)cc1 (stereo unspecified) | n | n | n | n
Cc1ccccc1NC(=O)c1cccc2c1C(=O)c1ccccc1-2 | n | 53 | n | n
CC(C)c1ccc(C#N)c(SCC(=O)Nc2ccccc2C(=O)O)n1 | n | n | n | 3.9
C=CCN1C(=O)/C(=C/c2cc(C)n(-c3cccc(C(=O)O)c3C)c2C)C(=O)NC1=S | n | n | 53 | n
COc1ccc(C2=C/C(=C/c3ccco3)C(=O)O2)cc1OC | n | n | 74 | n
CCOC(=O)c1[nH]c(C)c(CN(C2CCCCC2)S(C)(=O)=O)c1C | n | 52 | n | n
COC(=O)c1c(-c2ccccc2Cl)csc1NC(=O)/C=C/C(=O)O | n | 42 | n | n
O=C1NC(=O)N(Cc2ccco2)C(=O)/C1=C\C=C\c1ccccc1 | n | n | 54.1 | n
CCCn1c2ccccc2c2nc3cc(OC)c(OC)cc3nc21 | n | n | n | 3.7
CN1CCN(CC(=O)Nc2ccc(C(=O)N3CCCC3)cc2)CC1 | n | n | n | n
Cc1cc(OCC(=O)Nc2nccs2)ccc1C(C)C | n | 61 | n | n
O=C(O)CCCCCNc1c(C(=O)O)cc([N+](=O)[O-])cc1[N+](=O)[O-] | n | n | n | n
COc1cccc(N2C(=O)/C(=C/c3ccc([N+](=O)[O-])s3)C(=O)NC2=S)c1 | n | n | n | n
O=C(O)/C=C/c1cccc(-c2cnn3c(N4CCC[C@H]4CO)ccnc23)c1 | n | 49.7 | n | n
CCOC(=O)c1ccc(NC(=S)NCCCN(CC)CC)cc1 | n | n | n | n
COc1cc(Cl)cc(/C=N\NC(=O)C2COc3cc4ccccc4cc3O2)c1O (stereo unspecified) | n | 53 | n | n
O=C(CCBr)NC(=O)Oc1cccc(Br)c1 | n | n | n | n
CCOC(=O)CC1COCCN1C(=O)CCc1nnc(CCCCc2ccccc2)o1 (stereo unspecified) | n | n | n | n
COCCCNC(=O)/C(C#N)=C/c1cn(Cc2ccccc2)c2ccccc12 | n | 44 | n | n
SMILES | GPR151 activ | TEAD-YAP block | MITF inh | FBW7 activator
COc1cc(OC)c2c(c1)C1C=CCC1C(c1ccc(C(=O)O)cc1)N2 (stereo unspecified) | n | n | 73.3 | n
Cc1cc(/C=C\c2nc(O)c([N+](=O)[O-])c(=O)[nH]2)c(C)n1-c1ccc(C(=O)O)cc1 | n | n | 63 | n
Oc1ccc(CCNc2nc(Nc3ccc4ncccc4c3)nc3c2ncn3-c2ccccc2)cc1 | n | 46 | n | n
Cc1cc(=O)[nH]c2nnc(SCc3cccc([N+](=O)[O-])c3)n12 | n | n | n | n
Oc1ccc(CCNc2nc(Nc3ccccc3)nc3c2ncn3-c2ccsc2)cc1 | n | 38.4 | n | n
Cc1ccc(NS(=O)(=O)c2cc(Br)cnc2N)c(Br)c1 | n | n | n | n
O=C(NC1CC1)c1ccc(-c2cnc3c(NC4CCC(O)CC4)nccn23)cc1 (stereo unspecified) | n | 51 | n | n
Oc1ccc(-c2nc3cc4sc(-c5ccc(O)cc5)nc4cc3s2)cc1 | n | n | n | n
O=C(O)COc1ccc(/C=C/c2nc3ccccc3s2)cc1 | n | 71.6 | n | n
CC1CCCCN1CCCNc1nc2ccccc2c2nc(-c3cccnc3)nn12 (stereo unspecified) | n | 50 | n | n
COc1ccc(OC)c(/C=C2/C(=O)ON=C2C)c1 | n | n | n | n
O=C(N1CCOCC1)N1CCCC(c2ncncc2-c2ccncc2)C1 (stereo unspecified) | n | n | n | 2.2
COc1ccc(C(=O)Nc2nc(-c3ccc(C(C)C)cc3)cs2)cc1 | n | n | n | n
Cc1ccc(C(C)C)c(OCC(=O)N/N=C/c2ccc[nH]2)c1 | n | n | n | n
Cc1ccccc1Nc1nc2nonc2nc1N/N=C/c1ccc(F)cc1 | n | n | n | n
CCOC(=O)N1CCc2c(sc(NCc3cccc(OC)c3OC)c2C(=O)Nc2ccc(OC)cc2OC)C1 | n | 37 | n | n
COc1cc(C2C3=C(CC(C)(C)CC3=O)Nc3c2ccc2ccccc32)cc(Br)c1O (stereo unspecified) | n | 60 | n | n
